# Test results published in the OligoGym collection.
# Biological target: FAM55C
# Assay: pooled miR-30 sensor sort-seq; sequence = guide strand
# Conditions: shRNA
# Note: reference of the scale not given here.
row,Sequence,sensor-assay potency score (higher = more potent)
1,TTCAAGATGACAAAGTAGCTGG,0.358
2,TAGTTTCAGAAATTCTTCCTGA,0.381
3,TTACACAAAAGTCAATTCCTAA,-0.448
4,TTAAACTCCACTAAATCTGGAA,-0.0245
5,AAACACTCTACTACCAACCAAA,-0.932
6,TTTATCTTCCTGTAAGCGCTGA,0.412
7,TAAGCTACAAACACTCTACTAC,0.449
8,TTTGGTTTGAAGCAGAACCAGG,-1.09
9,TTTCTTTGTAAGCACTCTGTAA,-0.921
10,TTGAGATAGTTCTAGACTGTTA,-0.125
11,TTAGTTTCTTTTATTCTCCTGG,0.337
12,TATAATATCGTAGCATTCTTTA,-1.01

# Biological target: FAM57A
# Assay: as above
# Conditions: shRNA
row,Sequence,sensor-assay potency score (higher = more potent)
1,TAGGAAGTTTCGAAGAGTGAGG,-0.893
2,ATCATCACGCAGTCGGTGCGGC,-0.575
3,TTCGACTTAGGAAGTTTCGAAG,-0.637
4,TTGGGGAGTGTCAAAGAGCCGG,-1.25
5,TTTAGCTGAATCAGAACCCTGC,0.947
6,TAGGACCAGTACATGAAGGGGA,0.407
7,TGATGTGTGATCATGAGGCGGT,0.245
8,TGCACCGAGGAAACCAGCCTGG,-1.21
9,TTTCGACTTAGGAAGTTTCGAA,-0.112
10,ATCACGTCGTCGCAGGAGCGAA,-1.8
11,TTGCAGTAGAATGGGATGCTGA,-0.668
12,TTGGAGCAGGCTTAGTCCCTGC,-0.863

# Biological target: FAM58A
# Assay: as above
# Conditions: shRNA
row,Sequence,sensor-assay potency score (higher = more potent)
1,ATCGATTTCATGACTTTCCTTT,0.417
2,TTGTAGTCAAAGTCCTCTCAAA,-0.91
3,TAGTGGAGCAGGTACTTGTGTG,-1.12
4,TTGAAGACATGGCAATCAGGTA,-0.548
5,TCTCGCAAAAGAACTTATGGTA,-0.0793
6,TTGGACACATTGATGATGTCAC,-0.0439
7,TTGGGTTAAAGTACCTGTTGGA,0.579
8,TAGGGATTCAGTCTCATCGATT,-1.22
9,ATTGATGATGTCACGAGTCCGC,-0.413
10,TATGGTAAATGGTGCAAGCAGT,-0.754
11,TTGGTCTCGCAAAAGAACTTAT,-0.839
12,TTGATGATGTCACGAGTCCGCA,-0.773
